Test results reported in PubChem BioAssay (NCI).
The panel holds about 83,000 compounds, 20% with a hit somewhere; the sample as a whole holds those more often.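 Compound tested at a single concentration for 48 hours in 96-well plates; a percent growth value below 10 was scored as active.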 A number with no mark means an inactive call. The source made the active and inactive calls.

Key:
Experiment in all cases: NCI-60 one-dose screen, 48 h (100 = growth as untreated, 0 = no growth, -100 = all killed)
Settings in all cases: 10 µM unless noted
DU-145 prostate = system: DU-145 prostate
K-562 leukemia = system: K-562 leukemia
MALME-3M melanoma = system: MALME-3M melanoma
MDA-MB-231 breast = system: MDA-MB-231 breast
RXF 393 renal = system: RXF 393 renal
SF-268 CNS = system: SF-268 CNS
SF-295 CNS = system: SF-295 CNS
SF-539 CNS = system: SF-539 CNS
UACC-257 melanoma = system: UACC-257 melanoma
M14 melanoma = system: M14 melanoma
HCT-15 colon = system: HCT-15 colon
HT29 colon = system: HT29 colon
SNB-75 CNS = system: SNB-75 CNS
SNB-19 CNS = system: SNB-19 CNS
U251 CNS = system: U251 CNS
PC-3 prostate = system: PC-3 prostate
SK-MEL-5 melanoma = system: SK-MEL-5 melanoma
UACC-62 melanoma = system: UACC-62 melanoma
LOX IMVI melanoma = system: LOX IMVI melanoma
SK-MEL-28 melanoma = system: SK-MEL-28 melanoma

Compound | growth (DU-145 prostate) | growth (K-562 leukemia) | growth (MALME-3M melanoma) | growth (MDA-MB-231 breast) | growth (RXF 393 renal) | growth (SF-268 CNS) | growth (SF-295 CNS) | growth (SF-539 CNS) | growth (UACC-257 melanoma) | growth (M14 melanoma) | growth (HCT-15 colon) | growth (HT29 colon) | growth (SNB-75 CNS) | growth (SNB-19 CNS) | growth (U251 CNS) | growth (PC-3 prostate) | growth (SK-MEL-5 melanoma) | growth (UACC-62 melanoma) | growth (LOX IMVI melanoma) | growth (SK-MEL-28 melanoma)
Cc1ccc2[nH]c(=O)c3c(c2c1)OC(N)=C(C#N)C31c2cc(Br)ccc2-c2ccc(Br)cc21 | 29.1% | 60.7% | 54.9% | 39.1% | 65.8% | 78% | 70.1% | 85.5% | 76.8% | 55.1% | 45.4% | 39.7% | 70% | 62.5% | 72.6% | 48.3% | 56% | 49.5% | 63% | 66.8%
N#Cc1c(N)nn(C(=O)c2ccc(NC(=O)c3ccccn3)cc2)c1-c1ccc(Cl)cc1 | 3.96% (active) | 34.2% | -17.5% (active) | 61.1% | 54% | -8.49% (active) | 54.9% | -27.8% (active) | 48% | 17.1% | 32.9% | 18.1% | 27.3% | 23.4% | -39.2% (active) | 15.5% | 25% | 43.1% | 30.5% | 70.4%
COC(=O)c1ccc(CSc2nnc(-c3c(C)nc4ccc(C)cn34)o2)cc1 | 106% | 82.6% | 111% | 84.1% | 97% | 102% | 105% | 103% | 116% | 105% | 104% | 111% | 85.9% | 94.2% | 99.2% | 106% | 93.8% | 89.2% | 94.2% | 103%
Cc1nc2c(c(N3CCCc4ccccc43)n1)CCC2 | -8.95% (active) | 4.8% (active) | 54.2% | 18.1% | 33% | 16.9% | 9.59% (active) | 1.1% (active) | 26.3% | -17.6% (active) | 4.84% (active) | 3.44% (active) | 20.4% | 40% | 7.57% (active) | 12.8% | -49% (active) | 24.3% | 21.2% | 60.4%
CC1(C)CC[C@]2(C(=O)N3CCOCC3)CC[C@]3(C)C(=CC[C@@H]4[C@@]5(C)CC[C@H](OC(=O)c6cccnc6)C(C)(C)[C@@H]5CC[C@]43C)[C@@H]2C1 | 60.9% | 36% | 88.6% | 70.4% | 84.3% | 71.1% | 51.2% | 71.5% | 65.5% | 72.8% | 49.4% | 42.3% | 67.7% | 67.5% | 53.2% | 38.9% | 54.3% | 35.7% | 28% | 66.1%
COc1ccc(N=Nc2ccc(O)c(=O)cc2)cc1 | 19.3% | 2.95% (active) | 9.91% (active) | 17.5% | 29.7% | 22.3% | 10.2% | -5.77% (active) | 7.51% (active) | 13% | 16.4% | 33.1% | 8.47% (active) | 15.1% | 12.8% | 36.6% | -23.3% (active) | -54% (active) | -38.8% (active) | 5.78% (active)
Cc1cc(NCc2cc(Nc3ccnc4cc(Cl)ccc34)ccc2F)nc(N2CCN(c3ccccc3)CC2)n1 | 72.5% | -0.109% (active) | 84.4% | 17.2% | 47.4% | 65.3% | 27.3% | 61.9% | 73.7% | 43.4% | 15.6% | 13.6% | 57.7% | 76.5% | 10.5% | 42.7% | 53.3% | 70.6% | -84.6% (active) | 69.7%
COc1ccc(-c2nc(SC(C)C)nc(NNC(N)=S)c2C#N)cc1 | 77.7% | 16.9% | 51.7% | 43.3% | 63.7% | 62.5% | 55.2% | 50.1% | 82.7% | 53.8% | 23.6% | 85% | 32.3% | 38% | 52.8% | 55.6% | 28.9% | 22.2% | 40.2% | 58.7%
COc1cc(Cn2ncc3ccc(NC(=O)c4cc5ccccc5oc4=N)cc32)cc(OC)c1OC | 88.5% | 16.3% | 54% | 54.4% | 73.3% | 85.8% | 63.6% | 29.5% | 98.8% | 29.5% | 27.2% | 15.8% | 90.9% | 70.9% | 62.9% | 47.1% | 61.6% | 55.2% | 63.6% | 51.3%
O=C(COc1ccc(/C=C2\Oc3ccccc3C2=O)cc1)c1ccc(Cl)cc1 | 119% | 93.7% | 111% | 85.7% | 91.8% | 106% | 309% | 96.7% | 117% | 108% | 106% | 107% | 103% | 94.3% | 104% | 98.2% | 109% | 88.2% | 95.8% | 120%
N[C@@H](CCCCNCC(=O)O)C(=O)O | 103% | 100% | 97.6% | 89.1% | 108% | 102% | 100% | 92.7% | 101% | 104% | 98.8% | 116% | 84.1% | 99.2% | 99.9% | 121% | 101% | 94.4% | 100% | 104%
CN1CCN(CCCOc2ccc3nc(Nc4ccc(F)c(F)c4)ccc3c2)CC1 | 39.9% | -30.3% (active) | 3.13% (active) | -31.6% (active) | 48.6% | 46.5% | -51.4% (active) | 14.3% | -52.9% (active) | -53.1% (active) | -29.3% (active) | -36.2% (active) | 24.3% | 26.5% | 13.7% | 22.5% | -6.85% (active) | -67.1% (active) | -89.5% (active) | -67.4% (active)
CN(C)CCNc1nc2ccccc2c2c1c1c(n2Cc2ccccc2)-c2ccccc2C1=O | -100% (active) | -57.9% (active) | -59% (active) | -79.8% (active) | -65.5% (active) | -81.9% (active) | -77.3% (active) | -91.3% (active) | -85.3% (active) | -81.8% (active) | -88.2% (active) | -100% (active) | -96.1% (active) | -86.3% (active) | -95.9% (active) | -88.6% (active) | -100% (active) | -94.1% (active) | -96.2% (active) | -100% (active)
CCCCCCCC/C=C\CCCCCCCCOc1ccccc1CC(=O)NCC[N+](C)(C)C | 80.1% | 54.6% | 89.8% | 72.9% | 16.6% | 65.9% | 63.8% | 77.5% | 88.9% | 57.4% | 56.6% | 33.4% | 45.9% | 25.3% | 12.7% | 4.4% (active) | 74.7% | 66.5% | 74.1% | 88.8%
COc1ccc(/C=C/c2c(C(=O)/C=C/c3ccc(F)cc3)c(C)nc3ccccc23)cc1 | 35.8% | 10.3% | 83.6% | 54.8% | 55.5% | 69.3% | 62.4% | 81.5% | 66.6% | 65% | 10.8% | 23.6% | 52.1% | 60.9% | 49.6% | 41.7% | 63.4% | 46.8% | 19.7% | 55.3%
